An excerpt weighted towards active compounds, which were near 3.4% of everything screened.
PNC inhibitor: perinucleolar compartment assembly inhibition | PC3M PTB-GFP, PNC prevalence imaging, 16 h; hits give low values | activity change (PNC), negative = inhibition, % at 10 µM | 140,000 compounds, 3.1% hits | AID 2417;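 active means readout at or below -70, meaning at least 70% loss of cells showing the perinucleolar compartment, a nuclear body marking cancer cells; inconclusive means readout between -30 and a set limit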;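 further: plate controls were DMSO wells for no effect and camptothecin positive control wells for full effect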
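PC3M cells stably expressing PTB-GFP, 750–1000 cells/well, treated 16 h at 37 °C with compound (23 nl of library stock), in duplicate. After paraformaldehyde fixation and Hoechst stain, imaged at 20x; PNC prevalence scored by image analysis.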
NPSR antag: neuropeptide S receptor (human) antagonism, cAMP; CHO-NPSR cells, cAMP TR-FRET, antagonist mode; Potency, µM (series often up to 38.3 µM), for inactives: top-dose activity change, negative = inhibition, usual class: inhibitors; 220,000 compounds, 1% hits; further: potency means the concentration at half of the fitted maximal effect; on the % scale 0 is the no-effect control and ±100 the full control effect; nearly all actives have a fitted effect of over 50% in size
HTT aggregate: reduces HttQ103-GFP aggregates in PC12 cells; PC12 HttQ103-GFP aggregates, Acumen cytometry, 40 h; Potency, µM (highest dose often 46.1 µM), for the others: top-dose activity change, negative = inhibition, actives largely listed as inhibitors; 220,000 compounds, 1.1% hits; AID 1688; further: potency means the concentration at half of the fitted maximal effect; on the % scale 0 is the no-effect control and ±100 the full control effect; nearly all actives have a fitted effect of over 60% in size
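Read-out: GFP aggregate count by laser scanning cytometer (488 nm excitation, 500-530 nm emission, 1–25 µm objects >6 SD above background). Cells: PC12, inducible HTTex1-Q103-GFP, 100 nM tebufenozide; compounds titrated.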
IMPase cell inh: cell-permeable inhibitors of inositol monophosphatase (IMPase); CHO-M1 cells, IP1 accumulation, HTRF TR-FRET ratio; P97697; AID 901; 120,000 tested, under 10 active; inhibition (IP1 accumulation), % at 46.1 µM; active means well fitted curve in the direction sought with a large enough effect in the signal ratio, not every such curve was filed as active; inconclusive means small, poorly fitted or top-dose-only effect, or a change in a side signal; inactive means no such curve, though single readings can be large or run the other way; the % refers to the signal ratio;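 further: cells stimulated with carbachol in lithium chloride buffer; plate controls were DMSO basal wells for no effect and reference inhibitor wells for full effect; higher means more IMPase inhibition seen as more IP1 and lower FRET ratio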
Target sequence (P97697 whole entry, looked up): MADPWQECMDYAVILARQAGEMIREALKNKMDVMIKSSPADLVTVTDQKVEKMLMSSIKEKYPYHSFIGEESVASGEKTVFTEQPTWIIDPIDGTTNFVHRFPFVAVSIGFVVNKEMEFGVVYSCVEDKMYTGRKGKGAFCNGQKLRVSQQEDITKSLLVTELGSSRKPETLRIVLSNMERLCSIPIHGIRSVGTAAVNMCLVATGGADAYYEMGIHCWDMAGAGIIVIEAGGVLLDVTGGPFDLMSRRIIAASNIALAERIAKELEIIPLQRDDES
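The IP-One HTRF competitive assay in carbachol-stimulated CHO-M1 cells quantifies cellular IP1. Compounds spanned up to 46 uM final, and activity is expressed as AC50 from concentration-response fits of the ratio and donor data.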
HTT ATP protect: protects HTT-Q103 PC12 cells, measured by ATP; AID 1471; PC12 HTT-Q103 induced, cytoprotection, ATP luminescence, 40 h; Potency, µM (titrated, usually from 56.4 µM), for the others: cytoprotection (ATP increase), usual class: activators; 230,000 compounds, 0.14% hits; further: potency means the concentration at half of the fitted maximal effect; % of control where 0% means no effect; nearly all actives have a fitted effect of over 45% in size
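ATP quantification (ATPlite) reports survival of PC12 cells in which tebufenozide, 100 nM final, switches on Htt exon 1 with 103 glutamines linked to GFP; compounds are titrated.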
IMPase Li inh: membrane-permeable IMPase blocker, potentiated with lithium. CHO-M1 cells, IP1 TR-FRET (IP-One), carbachol + lithium. Potency, µM (doses to about 59.4 µM), without a hit: top-dose activity, negative = IMPase inhibition, actives largely listed as inhibitors. 210,000 compounds, 0.35% hits. AID 1457;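 further: IP1 builds up when IMPase is blocked and the TR-FRET signal falls; potency means the concentration at half of the fitted maximal effect; plate controls were basal vehicle for no effect and high inhibitor control for full effect; nearly all actives have a fitted effect of over 50% in size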
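CHO cells stably expressing M1 receptor (2000/well) were cultured 16–30 h, then exposed to compounds with a small lithium addition for 30 min at 37C. IP1 was measured by TR-FRET competition; AC50 from Hill fits.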
Numbers without * were called inactive; ? = inconclusive; / = not tested or not shown; [ ] = remark or other dose. Unless noted, the call rests on the fitted dose curve; in most records, active means well fitted curve in the direction sought with a large enough effect; inconclusive means small, poorly fitted or top-dose-only effect, or another doubt; inactive means no such curve, though single readings can be large; an effect the other way counts as inactive or inconclusive.

SMILES	PNC inhibitor	NPSR antag	HTT aggregate	IMPase cell inh	HTT ATP protect	IMPase Li inh
N[C@@H](CSCc1ccccc1)C(=O)O	/	/	/	/	-12%[10 µM]	-1%
COc1ccc(CCNC(=O)COc2ccc(-c3ccccc3)cc2)cc1OC	-23	-21%[46.1 µM]	7%	15	-9%[10 µM]	10µM*
Cn1c(=O)c2c(ncn2Cc2ccccc2)n(C)c1=O	10	-1%[46.1 µM]	-5%	5	16%[10 µM]	1%
Cc1ccccc1-c1cc(Nc2ccc(F)cc2)ncn1	/	/	/	/	-23%	0%
COc1ccc(NC(=O)N2CCCC3(CCN(C(=O)c4cnccn4)CC3)C2)cc1	/	/	/	/	-1%	-13%
Cc1cc(C)c2nc(SC3CCOC3=O)cc(C)c2c1 (stereo not drawn)	/	-44%	-12%	/	0%[10 µM]	-29%
O=C(N[C@@]1(C(=O)O)C[C@@H]1c1ccccc1)c1ccccc1	/	/	/	/	-11%[10 µM]	-4%
Cc1cc(C(=O)NNc2ccc(C(C)C)cc2)n(C(C)(C)C)n1	/	4%	-1%[9.22 µM]	/	10%[10 µM]	/
Cc1ccc(SC[C@H](c2ccccc2)N2CCN(CCc3ccccc3)CCC2=O)cc1	/	-40%	-25%[9.22 µM]	/	-5%[10 µM]	/
CC1CCC2C(=O)N3C(CCC(C)C3c3ccc(-c4ccco4)cc3)C(=O)N2C1c1ccc(-c2ccco2)cc1 (stereo not drawn)	/	/	/	/	-24%[10 µM]	/
O=C(/C=C/c1ccccc1)NCCSCc1ccc(Cl)cc1	-5	-10%	12%	/	11%[10 µM]	6%
CCOc1cc(Cl)c(NC(=O)CC)cc1OCC	-114*	13%	18%	/	/	0%
Cc1nc2ccccn2c1C(=O)N/N=C/c1ccccc1[N+](=O)[O-]	2	-9%[46.1 µM]	5%	1	-15%	0%[38.3 µM]
CCc1nc(N)c(C#N)c(-c2ccncc2)c1C	1	7%[46.1 µM]	1%	?	-16%[0.074 µM]	-15%[38.3 µM]
CCOc1ccccc1NC(=O)CN(c1ccc(C)cc1)S(=O)(=O)c1c(C)noc1C	-132*	-27%[46.1 µM]	-24%	14	-9%	42%[38.3 µM]
COc1ccc(COn2c(=O)c(C)[n+]([O-])c3ccccc32)cc1OC	-111*	-5%[46.1 µM]	0%	16	10%	20%[38.3 µM]
Fc1ccc(N/N=C2/CC(c3ccccc3)Oc3ccccc32)c(F)c1 (stereo not drawn)	-94*	-10%	-14%	/	/	14%
Cc1ccc2nc(NCc3ccccc3Cl)c3nnnn3c2c1	/	/	/	1	/	/
O=C(Oc1c(Cl)cc(Cl)c2cccnc12)c1cccs1	-26	-4%[46.1 µM]	10µM*	15	-61%[10 µM]	10%
c1ccc2c(c1)CCN(c1ncnc3c1[nH]c1ccccc13)C2	?	?	11µM*	27	-72%	37%[38.3 µM]
O=C(CN1CCC(NC(=O)c2ccco2)CC1)Nc1cccc2ccccc12	-100*	-4%[46.1 µM]	10%	-6	15%[10 µM]	4%
COC(=O)C(NC(=O)c1ccccc1)(Nc1nc(C)cs1)C(F)(F)F (stereo not drawn)	0	-2%[46.1 µM]	-7%	7	1%	/
CC(C)CNC(=O)CC(=O)NN=C1CCCC1	-113*	6%	8%	/	/	-5%
Cc1nn2c(N)c(C#N)cnc2c1-c1ccccc1	-82*	-17%[46.1 µM]	-19%	5	12%[1.9 µM]	5%
c1ccc(C2Oc3ccccc3C3CC(c4cccs4)=NN32)cc1 (stereo not drawn)	-20	-47%	-1%	/	17%[10 µM]	-2%
CC(C)NC(=O)CSc1nc(N)c(NC(=O)c2ccccc2F)c(=O)[nH]1	-91*	4%	16%	/	-5%[10 µM]	-9%
Cn1c(=O)c2c(nc(N3CCc4ccccc4C3)n2C)n(C)c1=O	/	-6%	17%	/	-23%	9%
On1onc2c3cc(-c4ccccc4)nc3ccc21	-9	13µM*	-14%	?	-3%	40%[38.3 µM]
Cc1ccc(C(O)(COC(=O)C(C)C)COC(=O)C(C)C)c(O)c1	/	-18%	10%[9.22 µM]	/	4%[10 µM]	8%

Assay outcomes as filed in PubChem.
